FMDV inh – antivirals against foot and mouth disease virus. AID 1159524. FMDV antiviral cell-based qHTS. Potency, µM (top dose mostly 57.9 µM), for the others: at the highest dose activity change, negative = inhibition, hits mostly inhibitors. actives 1.2% (n = 410,000); calls by dose curve; tested in HEK293T cells; also: read-out not given here; potency is read from the fitted curve at half-maximal effect; nearly all actives have a fitted effect of over 45% in size
LASV entry inh – Lassa virus entry inhibition. Potency, µM (highest dose often 37.9 µM), without a hit: top-dose activity change, negative = inhibition, hits mostly inhibitors. actives 1.2% (n = 300,000). Lassa virus pseudotype entry inhibition, cell reporter. AID 540256; calls by dose curve; tested in HEK293 cells; also: potency is read from the fitted curve at half-maximal effect; nearly all actives have a fitted effect of over 50% in size
VACV mCherry inh – inhibitors of vaccinia virus infection (mCherry reporter signal); actives 0.63% (n = 310,000); Vaccinia virus mCherry reporter infection, fluorescence; Potency, µM (top dose mostly 36.5 µM), for the others: top-dose activity change, negative = inhibition, most hits filed as inhibitors; calls by dose curve; tested in A549 cells; also: potency is read from the fitted curve at half-maximal effect; nearly all actives have a fitted effect of over 35% in size
Marburg entry inh – inhibitors of Marburg virus binding or cell entry | Marburg virus pseudotyped entry inhibition, cell reporter | Potency, µM (top dose mostly 37.8 µM), inactives show top-dose activity change, negative = inhibition, hits mostly inhibitors | actives 1.8% (n = 300,000) | AID 540276; calls by dose curve; tested in HEK293 cells; also: potency is read from the fitted curve at half-maximal effect
VACV Venus inh – vaccinia inhibition (Venus reporter) | Vaccinia virus Venus reporter expression, fluorescence | Potency, µM (titrated, usually from 36.5 µM), inactives show at the top dose activity change, negative = inhibition, usual class: inhibitors | actives 0.46% (n = 330,000); calls by dose curve; tested in A549 cells; also: potency is read from the fitted curve at half-maximal effect; nearly all actives have a fitted effect of over 30% in size
HCMV inh – human cytomegalovirus inhibition; HFF cells, HCMV-luciferase reporter, 72 h; stronger effect = lower value; activity change, negative = inhibition, % at 57.5 µM; actives 4.5% (n = 410,000); AID 1259415; in the data active = activity change below about -60%; inconclusive = no clear call, values can overlap the other calls; inactive = above about -39%
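After 16 h attachment at 37C, HFF cells received test compound and HCMV-luciferase (1 PFU/cell); reporter luminescence read 72 h later, data normalized against buffer-only and known inhibitor Salinomycin.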
An asterisk follows results filed as active; i = inactive; ? = inconclusive; . = not tested or not shown; + = active, no number; [ ] = dose if it differs, or a comment. In the library only some 6.5% were active in any assay of this set; here they are far more common. % is scaled to controls: 0 for no effect and ±100 for the full control effect.

SMILES | FMDV inh | LASV entry inh | VACV mCherry inh | Marburg entry inh | VACV Venus inh | HCMV inh
O=C(c1ccc(F)cc1)N(c1ccccc1F)C(CCc1ccccc1)c1nc2ccccc2[nH]1 (stereo not given) | . | . | . | . | . | 11
Cc1sc2ncnc(NCc3ccccc3)c2c1C | 28µM* | -23% | . | -27% | ? | ?
Cn1cnnc1Sc1ccc(C(=O)OCC(=O)Nc2ccccc2)cc1[N+](=O)[O-] | ? | 3% | . | -1% | . | -3
CCOc1cc(C)nc(N2CCC(C(=O)NCC3CCCO3)CC2)n1 (stereo not given) | -6% | -20% | i | -13%[46.1 µM] | -5% | -16
O=C(CSc1nnc(-c2n[nH]c3ccccc23)n1-c1ccccc1)Nc1cccc(Cl)c1 | -28% | ? | ? | ? | -26% | -73*
CC(/C=N/n1c(-c2cccnc2)n[nH]c1=S)=C\c1ccccc1 | 0% | -15% | -13% | -7% | 2% | -77*
O=C(NCC(c1ccccc1)c1ccccc1)c1nn(-c2ccccc2F)nc1CO | 10µM* | ? | -22% | -9%[46.1 µM] | -21% | -35
CC(C)(C)c1ccc(C(=O)Nc2sc3c(c2C(=O)O)CCC3)cc1 | -19% | ? | -7% | 3.2µM* | -15% | -76*
COc1ccc(CN(C)C(=O)Cn2cc(C)c(=O)[nH]c2=O)cc1OC | -23% | . | -27% | . | -3% | 11
COc1ccc(OC)c(-c2nnc3n2N=C(c2ccc(OC)c(OC4CCCC4)c2)CS3)c1 | ? | . | . | . | . | -88*
COc1ccc(NC(=O)c2ccc(-c3csc(C)n3)cc2)cc1 | -7% | ? | i | ? | 4% | ?
Cc1ccccc1OCC(=O)N/N=C/c1ccc([N+](=O)[O-])o1 | ? | . | . | -3% | . | -86*
CC1CCc2c(N3CCC(O)CC3)c(F)cc3c(=O)c(C(=O)O)cn1c23 (stereo not given) | 0% | . | i | . | -20% | 36
CN(C(=O)c1c(O)c2ccccc2n(C)c1=O)c1ccccc1 | -15% | . | . | . | . | .
O=C(CCc1ccncc1)NC1CCCc2c1cnn2-c1ccc(F)cc1F (stereo not given) | ? | -21%[46.1 µM] | -4% | ? | -12% | -73*
O=C(Nc1ccc(CN2CCOCC2)cc1)c1ccc(-c2cc(Cl)ccc2Cl)o1 | 28µM* | -30% | ? | ? | ? | ?
COc1ccc(-c2csc3ncnc(Sc4nnnn4C)c23)cc1 | ? | . | . | . | . | -92*
COC(=O)C[C@@H]1CC[C@@H](NC(C)=O)[C@@H](CO)O1 | -8% | . | 4% | . | -17% | 58
O=C(Cc1ccccc1)N1CC(=O)N2[C@@H](CO)[C@@H](c3ccc(Br)cc3)[C@@H]2C1 | . | . | . | . | . | 1
Cc1ccc(C(=O)O/N=C(\N)c2ccccn2)cc1C | -98% | ? | 1% | 0.71µM* | -6% | ?
Cn1c(=O)c(=O)n(C)c2cc(S(=O)(=O)Nc3ccc(Cl)c(C(F)(F)F)c3)ccc21 | 52% | 25%[46.1 µM] | -14% | -3%[46.1 µM] | -6% | 12
COC(=O)[C@]12CCCCC=C1N(Cc1cccc3ccccc13)C(=O)[C@H](CC(=O)NCc1ccccc1)C2 | 0% | . | -1% | . | 3% | 26
Cn1ccnc1C(=O)c1cc(SCC(=O)NC2CC2)nc2ccccc12 | -8% | -5%[46.1 µM] | -3% | 16%[46.1 µM] | -9% | -6
C[C@@H]1CN([C@@H](C)CO)S(=O)(=O)c2ccc(C#CC3CCCCC3)cc2O[C@@H]1CN(C)Cc1cccnc1 | -14% | . | ? | . | 10µM* | -22
Cc1cccc(NC(=O)CSc2nncn2N)c1C | -10% | . | i | . | 1% | -13
COc1cccc(CN2CCN3C(C(=O)Nc4ccccc4)=COC3=NC2=O)c1 | . | . | . | . | . | -62*

Assay outcomes: PubChem, National Center for Advancing Translational Sciences (NCATS)
